Compounds with a hit are over-represented: about 2.9% of the library has one in this group of screens.
PAFAH1B2 inh: inhibitors of human PAFAH1B2. P68402. recombinant PAFAH1B2, FP-rhodamine activity probe, fluorescence polarization. inhibition, % at 3.39 µM. hit rate 1.2% among 340,000. AID 492953;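 active means inhibition above the mean of all tested compounds plus 3 SD, cut at about 24% in these data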
Target sequence (P68402 whole entry, looked up): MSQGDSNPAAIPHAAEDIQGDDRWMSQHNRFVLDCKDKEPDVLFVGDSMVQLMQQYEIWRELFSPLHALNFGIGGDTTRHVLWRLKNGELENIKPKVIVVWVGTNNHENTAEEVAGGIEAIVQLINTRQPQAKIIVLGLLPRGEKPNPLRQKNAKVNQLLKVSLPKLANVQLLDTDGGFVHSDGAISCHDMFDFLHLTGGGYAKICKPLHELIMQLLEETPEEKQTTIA
PAFAH2 inh: inhibitors of human PAFAH2; Q99487; recombinant PAFAH2, FP-rhodamine activity probe, fluorescence polarization; inhibition, % at 3.39 µM; hit rate 0.99% among 340,000; AID 492956;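 active means inhibition above the mean over all tested compounds plus 3 SD, cut at about 30% in these data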;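 further: inhibitors block probe labeling of enzyme so polarization drops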
PME-1 primary: PME-1 (human) inhibition; AID 2130; recombinant PME-1, FP-Rh probe fluorescence polarization; inhibition, % at 5.9 µM; Q9Y570; hit rate 0.53% among 320,000;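 active means inhibition above the campaign mean of all compounds plus 3 SD, cut at about 26% in these data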;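 further: competitive labeling of PME-1 active site by serine hydrolase directed probe; inhibitors block probe labeling so polarization falls and inhibition rises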
PAFAH1B3 FP inh: PAFAH1B3 (human) inhibition; recombinant PAFAH1B3, FP-rhodamine probe, fluorescence polarization; inhibition, % at 3.39 µM; hit rate 0.28% among 340,000; AID 492972; Q15102;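 active means inhibition above the screen-wide average of all tested compounds plus 3 SD, cut at about 25% in these data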
pPAFAH FP inh: inhibitors of human plasma PAF acetylhydrolase (pPAFAH); recombinant pPAFAH, FP-rhodamine probe fluorescence polarization; inhibition, % at 3.39 µM; Q13093; hit rate 1.5% among 330,000;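 active means inhibition above the mean inhibition across the screen plus 3 SD, cut at about 25% in these data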;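 further: inhibitors block binding of the rhodamine activity-based probe so polarization drops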
Target sequence (Q13093 whole entry, looked up): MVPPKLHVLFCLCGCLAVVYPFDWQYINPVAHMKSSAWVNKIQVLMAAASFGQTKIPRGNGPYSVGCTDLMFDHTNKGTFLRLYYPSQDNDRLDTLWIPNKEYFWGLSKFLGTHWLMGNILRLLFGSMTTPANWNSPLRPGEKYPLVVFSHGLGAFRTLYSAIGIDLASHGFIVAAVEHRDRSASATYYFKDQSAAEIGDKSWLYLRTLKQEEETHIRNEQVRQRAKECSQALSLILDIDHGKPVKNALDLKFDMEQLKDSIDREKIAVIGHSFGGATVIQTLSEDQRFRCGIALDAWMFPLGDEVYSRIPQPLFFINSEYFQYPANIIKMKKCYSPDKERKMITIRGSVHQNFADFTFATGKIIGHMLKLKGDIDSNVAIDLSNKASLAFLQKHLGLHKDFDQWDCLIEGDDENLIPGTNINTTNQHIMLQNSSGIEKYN
Fam108B counter: blocks mouse Fam108B hydrolase in RBBP9 counter-screen; recombinant Fam108B, FP-Rh probe fluorescence polarization; inhibition, % at 9.51 µM; hit rate 0.33% among 300,000; AID 1947;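 active means inhibition above the screen mean inhibition plus 3 SD, computed separately per campaign, cut at about 18% in these data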;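 further: inhibitors lower polarization as less probe binds the enzyme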
PAFAH2 confirm: PAFAH2 (human) inhibition, confirmed. shares compounds with PAFAH2 inh. recombinant PAFAH2, FP-rhodamine activity probe, fluorescence polarization. inhibition, % at 3.39 µM. hit rate 65% among 2,300. AID 493030;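 active means mean inhibition over three repeats above a set limit taken from the earlier primary screen, cut at about 30% in these data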;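 further: inhibitor blocks binding of rhodamine activity probe so polarization falls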
Each line names hits and unclear results; the compound was inactive in the other large screens (follow-up assays come after a bar, where shown).

Cc1ccc(C(=O)OCC(=O)NC2CCCc3ccccc32)o1 (stereo not given)	PAFAH2 inh 32.7 (no result: Fam108B counter) | PAFAH2 confirm inactive
O=C1NC(=S)SC1=Cc1ccccc1Cl	none (no result: PME-1 primary, pPAFAH FP inh, Fam108B counter)
N#CC1(NC(=O)COC(=O)c2cccc(-n3cnnn3)c2)CCCCC1	PAFAH2 inh 72.8 | PAFAH2 confirm 71.9
N#CCC(=O)Nc1ccc(C(=O)OCC(=O)NC2CCCc3ccccc32)cc1 (stereo not given)	PAFAH2 inh 42.8 (no result: PME-1 primary, Fam108B counter) | PAFAH2 confirm 37.9
CC1CCCC(NC(=O)COC(=O)c2c[nH]c(=O)[nH]c2=O)C1C (stereo not given)	none
COc1ccc(Cl)cc1C(=O)NN=C1CCCC1	none
c1cn2cc(CSC3CCCCC3)nc2s1	none
COC(=O)c1ccc(C2C(C(=O)OCC(C)C)=C(C)N=C3SCCC(=O)N32)cc1 (stereo not given)	none
O=C(COC(=O)C1CC1)NCc1ccc(Cl)cc1Cl	PAFAH2 inh 64.2 (no result: PME-1 primary, Fam108B counter) | PAFAH2 confirm 46.1
CNc1ccc(C(=O)OCC(=O)NC(=O)NC2CCCC2)cc1[N+](=O)[O-]	PAFAH2 inh 41.4 (no result: PME-1 primary, Fam108B counter) | PAFAH2 confirm inactive
Cc1cc(NC(=O)COC(=O)c2cc3c(s2)CCC(C)C3)no1 (stereo not given)	PAFAH2 inh 30 | PAFAH2 confirm inactive
COc1cc(NC(=O)COC(=O)C2CC2)c(C)cc1[N+](=O)[O-]	PAFAH2 inh 46 | PAFAH2 confirm inactive
CC(=O)C1=C(O)C(=O)N(c2cc(C(C)(C)C)on2)C1c1ccc(Br)cc1 (stereo not given)	PAFAH2 inh 34 | PAFAH2 confirm inactive
CCCCCCc1cc2cc(C(=O)OCC)c(=O)oc2cc1O	none
O=C(Cc1ccccc1)NC(NNc1ccccc1)(C(F)(F)F)C(F)(F)F	none
Cc1cccc(CSCc2ccc(C(=O)O)o2)c1	none
CCOC(=O)COc1ccc(N)cc1CC(NC(C)=O)(C(=O)OCC)C(=O)OCC	none
CCn1c(C)nc2cc(C(=O)OC(C(F)(F)C(F)F)C(F)(F)C(F)F)ccc21	PAFAH2 inh 89.7 | PAFAH2 confirm 79.5
COc1cc(N)c(Cl)cc1C(=O)OCC(=O)N(C)C1CCCCC1	PAFAH2 inh 55 (no result: Fam108B counter) | PAFAH2 confirm 30
CC(=O)Nc1ccc(S(=O)(=O)N2c3ccc(F)cc3CCC2C)cc1 (stereo not given)	none
CS(=O)(=O)c1nc(S(=O)(=O)c2ccc(Cl)cc2)c(N2CCN(CCO)CC2)s1	none
N#Cc1cccc(NC(=O)CSc2n[nH]c(=O)[nH]c2=O)c1	none
CCOC(=O)c1ccc(Nc2nc(C)cc(C)n2)cc1	none (no result: PME-1 primary, pPAFAH FP inh, Fam108B counter)
CCCCCOC(=O)c1ccc(OC(=O)c2cncc(Br)c2)cc1	none
N=C1S/C(=C\c2ccc(-c3cccc(Cl)c3)o2)C(=O)N1c1nccs1	PAFAH2 inh 45 | PAFAH2 confirm inactive
COc1ccc(C(=O)OCC(=O)N2CCc3ccccc3C2)cc1OC	PAFAH2 inh 53.4 (no result: PME-1 primary, Fam108B counter) | PAFAH2 confirm 44.6
Cc1ccc(C(=O)OCC(=O)NCc2ccc(Cl)cc2Cl)o1	PAFAH2 inh 55.8 (no result: Fam108B counter) | PAFAH2 confirm 41.6
COc1ccc(-n2nc(C(=O)N(C)C3CCCCC3)c3ccccc3c2=O)c(OC)c1	none
CSc1ncccc1C(=O)OCC(=O)NC1CCCCC1	PAFAH2 inh 38.0 (no result: Fam108B counter) | PAFAH2 confirm 36.5
COc1ccc(C)cc1S(=O)(=O)Nc1ccc(F)cc1	none
N#CC1(NC(=O)COC(=O)c2ccccc2[N+](=O)[O-])CCCCC1	PAFAH2 inh 68.8 | PAFAH2 confirm 74.3
C/C(=N\NC(=S)NCC(C)(C)C)c1cc(F)cc(F)c1O	PAFAH2 inh 33.0 | PAFAH2 confirm inactive
CCCN1Cc2cccc(C(=O)NCCCOC(C)C)c2C1=O	none
O=C1c2cccc3cccc(c23)C(=O)N1OS(=O)(=O)c1ccc(Cl)cc1	PAFAH2 inh 33 | PAFAH2 confirm 34
CC(OC(=O)c1cccc(-n2cnnn2)c1)C(=O)NC1(C#N)CCCCC1 (stereo not given)	none (no result: Fam108B counter)
COc1ccc(N2CC(O)=C(c3nc(-c4ccc(F)cc4)cs3)C2=N)cc1OC	PAFAH2 inh 41 | PAFAH2 confirm 42
Cc1ccc(Cn2ccc(O)c(Cc3ccccc3)c2=O)cc1	none
O=C(COC(=O)c1ccc2ncsc2c1)Nc1cccc(Cl)c1	PAFAH2 inh 92.5 (no result: Fam108B counter) | PAFAH2 confirm 77.4
Cc1cc(NC(=O)CSc2nc3ccccc3c(=O)n2Cc2ccccc2)no1	none
CNS(=O)(=O)c1cccc(C(=O)OCC(=O)NC2CCCC(C)C2C)c1 (stereo not given)	PAFAH2 inh 62.7 (no result: PME-1 primary, Fam108B counter) | PAFAH2 confirm 49.2
CNS(=O)(=O)c1cccc(C(=O)OCC(=O)Nc2cc(F)ccc2F)c1	PAFAH2 inh 45.0 | PAFAH2 confirm 31.8
Cc1ccnc(NC(=O)CCC(=O)N(CC(=O)NCc2ccc(F)cc2)c2cccc(F)c2)c1	none
CC1(C)CC(=O)C/C(=N/NC(=O)COc2ccc3ccccc3c2Br)C1	PAFAH2 inh 30.3 | PAFAH2 confirm inactive
CC(C)CC(=O)Nc1ccc(S(=O)(=O)Nc2nccs2)cc1	none
Cc1nc2ccc(C(=O)OCc3nnc(-c4ccc(Br)cc4)o3)cc2nc1C	none
Cc1nc(-c2ccc(Cl)cc2)sc1C1(C)CC(c2c(Cl)cccc2Cl)=NO1 (stereo not given)	none
COc1ccc(C(=O)OCC(=O)NCC2CCCCC2)cc1F	PAFAH2 inh 85 (no result: PME-1 primary, pPAFAH FP inh, Fam108B counter) | PAFAH2 confirm 72
CCc1ccccc1NC(=S)N(CCN(C)C)Cc1cccs1	none
O=C(OCc1nnc(-c2ccc(Br)cc2)o1)c1ccco1	PAFAH2 inh 53.9 | PAFAH2 confirm 42.1
CCOc1cc(/C=C/C(=O)OCC(=O)NCc2ccco2)cc(Cl)c1OC	none
COc1cccc(/C=C/C(=O)OCC(=O)c2ccccc2)c1OC	PAFAH2 inh 58 (no result: PME-1 primary, Fam108B counter) | PAFAH2 confirm 34
COc1ccc(N=C2NC(=O)/C(=C\C=C\c3ccco3)S2)cc1	none (no result: PME-1 primary, pPAFAH FP inh, Fam108B counter)
CCS(=O)c1ccccc1C(=O)OCC(=O)Nc1ccc2ccccc2c1 (stereo not given)	PAFAH2 inh 70 (no result: PME-1 primary, Fam108B counter) | PAFAH2 confirm 67
CCC(C)C(NC(=O)C1CCC(=O)N1C(=O)OCc1ccccc1)C(=O)NC(Cc1ccccc1)C(N)=O (stereo not given)	PAFAH2 inh 77.7 | PAFAH2 confirm 64.3
CC(C)CCNC(=O)COC(=O)c1cc(Br)c(Br)s1	PAFAH2 inh 32 | PAFAH2 confirm inactive
Nc1ccc(C(=O)OCc2nc3cc4ccccc4cc3[nH]2)cc1	PAFAH2 inh 85 | PAFAH2 confirm 83
O=C(NCC(=O)N1CCN(c2ccccc2O)CC1)c1cccs1	none
Cc1cc(C(=O)OCC(=O)NC2CCCCC2)c(C)o1	PAFAH2 inh 84.2 | PAFAH2 confirm 62.8
CC(C)(C)c1cc[n+](-c2[nH]c(=O)sc2/C=N/N=C(\[O-])c2cccnc2)cc1	none
